The values below come from the supplement of paper PMC12494721.

Where a name gives a salt, the structure may show the parent alone. A number with no mark means an inactive call.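 How the source made its calls: for the amine columns active = adjusted P below 0.05 in both replicates with a change the same way and a mean fold change under 0.8 or over 1.25; inactive = the rest.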

The assay concerns Ruminococcus gnavus DSM 108212. The assay can be described thus: fold change of 2-Phenylethylamine concentration vs plate DMSO controls (fold change (ratio)); higher = more amine produced, active = hit call of the paper (significant change in both replicates, either direction). To be noted: incubation time: 27 h, anaerobic, 37 °C. The procedure, abridged: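 Each value is the fold change relative to DMSO-only wells on the same plate. Four gut bacterial strains were grown anaerobically in mGAM at 37 °C for 27 h in 80 µL wells, starting at OD 0.1 before a 1:1 dilution, with compounds at 20 µM final (sweeteners 50 µM). Whole cultures were extracted with cold acetonitrile/methanol containing 0.1% formic acid, centrifuged, and amines were quantified by LC–triple-quadrupole MS (dynamic MRM) against external calibration curves with within-batch drift correction. Values are means of 2 biological replicates.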
As for `CC(CN(C)C)C(C)(O)Cc1ccc(Cl)cc1` (configuration not stated) [Clobutinol hydrochloride] (20 µM), the “fold change of 2-Phenylethylamine concentration” value (from here on “fold change”) is 0.988.
Then `Oc1c(Cl)cc(Cl)c2cccnc12` [Chloroxine] (20 µM), with 0.681; and `CC(=O)OCC(=O)[C@@]1(O)CC[C@H]2[C@@H]3CCC4=CC(=O)CC[C@]4(C)[C@@]3(F)[C@@H](O)C[C@@]21C` [Fludrocortisone acetate] (20 µM), with 0.966.
Then `CC1=C(C(=O)O)N2C(=O)[C@@H](NC(=O)[C@H](N)c3ccc(O)cc3)[C@H]2SC1` [Cefadroxil] (20 µM), with 1.03; and `OC[C@H]1O[C@@](CO)(O[C@H]2O[C@H](CO)[C@@H](O)[C@H](O)[C@H]2O)[C@@H](O)[C@@H]1O` [Sucrose] (50 µM), with 1.12; and `CCN(CC)CCOC(=O)C(c1ccccc1)C1CCCCC1` (configuration not stated) [Drofenine hydrochloride] (20 µM), with 0.921.
Then `CN(C)CCCN1c2ccccc2Sc2ccccc21` [Promazine hydrochloride] (20 µM), with 0.829.
Regarding `CCc1cccc(CC)c1NC(=O)CN(CC(=O)O)CC(=O)O` [Etifenin] (20 µM), the “fold change” value was 0.924.
The result for `CC(Cc1cccc(C(F)(F)F)c1)NCCOC(=O)c1ccccc1` (configuration not stated) [Benfluorex] (20 µM) reads 0.797; that for `Cn1c(=O)c2c(ncn2C)n(C)c1=O` [Caffeine] (20 µM), 1.06; that for `O=c1[nH]c(=O)n([C@H]2C[C@H](O)[C@@H](CO)O2)cc1C(F)(F)F` [Trifluridine] (20 µM), 1.11.
On to `CCOC(=O)NNc1nncc2ccccc12` [Todralazine hydrochloride] (20 µM), for which the “fold change” value is 1.03.
